In PubChem BioAssay AID1159580 (chemical genetic matrix, 2015):
Several values for one entry are separate records, joined by “and”; a condition that tells them apart may be missing. Equal entries are not always repeated. Out of some 5,500 compounds screened, about 2,000 (36%) were called active. Roughly 18% stayed inconclusive and do not appear here. This is one part of the list. A number with no mark means an inactive call. No stated cut-off is given here; in the data, active means normalized growth mostly below about 0.91 (no sharp cut-off); inconclusive means no clear call, values can overlap the other calls; inactive means mostly above about 0.92.

Test: chemical genetic growth profiling, strain panel (AID 1159580);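 further: tested at 20 µM; growth read once vehicle control cultures reached saturation at 30 °C; 1 = growth at the plate median or of vehicle wells; lower values mean less growth of the strain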
Settings: growth OD

Q: What does the source list for `O=C(O)c1cc([N+](=O)[O-])ccc1NCCCc1ccccc1`?
A: normalized growth (S. cerevisiae deletion strains, locus YAL013W, strain DEP1, hits give low values): 0.994; normalized growth (S. cerevisiae deletion strains, locus YAL040C, strain CLN3, hits give low values): 0.958; normalized growth (S. cerevisiae deletion strains, locus YBR021W, strain FUR4, hits give low values): 0.892; normalized growth (S. cerevisiae deletion strains, locus YBR229C, strain ROT2, hits give low values): 0.959; normalized growth (S. cerevisiae deletion strains, locus YCL029C, strain bik1, hits give low values): 0.931; normalized growth (S. cerevisiae deletion strains, locus YCL061C, strain MRC1 (second series), hits give low values): 1.01; normalized growth (S. cerevisiae deletion strains, locus YDL035C, strain GPR1, hits give low values): 0.953; normalized growth (S. cerevisiae deletion strains, locus YDL074C, strain BRE1, hits give low values): 0.972; normalized growth (S. cerevisiae deletion strains, locus YDL101C, strain DUN1, hits give low values): 0.984; normalized growth (S. cerevisiae deletion strains, locus YDL134C, strain PPH21, hits give low values): 0.966; normalized growth (S. cerevisiae deletion strains, locus YDL185W, strain tfp1, hits give low values): 0.868 (active); normalized growth (S. cerevisiae deletion strains, locus YDL192W, strain arf1, hits give low values): 0.941; normalized growth (S. cerevisiae deletion strains, locus YDR101C, strain arx1, hits give low values): 0.933; normalized growth (S. cerevisiae deletion strains, locus YDR150W, strain NUM1, hits give low values): 1.01; normalized growth (S. cerevisiae deletion strains, locus YDR162C, strain NBP2, hits give low values): 0.953; normalized growth (S. cerevisiae deletion strains, locus YDR318W, strain mcm21, hits give low values): 0.939; normalized growth (S. cerevisiae deletion strains, locus YDR363W, strain ESC2, hits give low values): 0.987; normalized growth (S. cerevisiae deletion strains, locus YDR388W, hits give low values): 0.928; normalized growth (S. cerevisiae deletion strains, locus YDR502C, strain sam2, hits give low values): 0.94; normalized growth (S. cerevisiae deletion strains, locus YEL061C, strain CIN8, hits give low values): 0.97; normalized growth (S. cerevisiae deletion strains, locus YER002W, strain NOP16, hits give low values): 0.954; normalized growth (S. cerevisiae deletion strains, locus YER110C, hits give low values): 0.932; normalized growth (S. cerevisiae deletion strains, locus YER155C, strain BEM2, hits give low values): 0.915 (active); normalized growth (S. cerevisiae deletion strains, locus YER167W, strain BCK2, hits give low values): 0.943; normalized growth (S. cerevisiae deletion strains, locus YGL078C, strain dbp3, hits give low values): 0.895 (active); normalized growth (S. cerevisiae deletion strains, locus YGL086W, strain mad1, hits give low values): 0.985; normalized growth (S. cerevisiae deletion strains, locus YGL248W, strain PDE1, hits give low values): 0.984; normalized growth (S. cerevisiae deletion strains, locus YGR078C, strain PAC10, hits give low values): 0.986; normalized growth (S. cerevisiae deletion strains, locus YGR135W, strain pre9, hits give low values): 0.933; normalized growth (S. cerevisiae deletion strains, locus YGR252W, strain gcn5, hits give low values): 0.893; normalized growth (S. cerevisiae deletion strains, locus YHR030C, strain SLT2, hits give low values): 0.941; normalized growth (S. cerevisiae deletion strains, locus YHR079C, strain IRE1 (second series), hits give low values): 0.934; normalized growth (S. cerevisiae deletion strains, locus YHR094C, strain hxt1, hits give low values): 0.921 (active); normalized growth (S. cerevisiae deletion strains, locus YHR129C, strain ARP1, hits give low values): 0.952; normalized growth (S. cerevisiae deletion strains, locus YHR200W, strain rpn10, hits give low values): 0.922; normalized growth (S. cerevisiae deletion strains, locus YIL066C, strain RNR3, hits give low values): 0.983; normalized growth (S. cerevisiae deletion strains, locus YIL073C, strain SPO22, hits give low values): 0.829; normalized growth (S. cerevisiae deletion strains, locus YIL125W, strain kgd1, hits give low values): 0.861 (active); normalized growth (S. cerevisiae deletion strains, locus YIR030C, strain dcg1, hits give low values): 0.918 (active); normalized growth (S. cerevisiae deletion strains, locus YJL095W, strain BCK1, hits give low values): 1.01; normalized growth (S. cerevisiae deletion strains, locus YJL134W, strain LCB3, hits give low values): 0.944; normalized growth (S. cerevisiae deletion strains, locus YJL168C, strain set2, hits give low values): 0.94; normalized growth (S. cerevisiae deletion strains, locus YJL187C, strain SWE1 (second series), hits give low values): 0.996; normalized growth (S. cerevisiae deletion strains, locus YJR043C, strain POL32, hits give low values): 0.987; normalized growth (S. cerevisiae deletion strains, locus YJR075W, strain HOC1, hits give low values): 1; normalized growth (S. cerevisiae deletion strains, locus YKL009W, strain mrt4, hits give low values): 0.707 (active); normalized growth (S. cerevisiae deletion strains, locus YKL068W, hits give low values): 0.873 (active); normalized growth (S. cerevisiae deletion strains, locus YKL085W, strain MDH1 (second series), hits give low values): 0.848 (active); normalized growth (S. cerevisiae deletion strains, locus YKL085W, strain MDH1, hits give low values): 0.848 (active); normalized growth (S. cerevisiae deletion strains, locus YKL190W, strain CNB1, hits give low values): 0.967; normalized growth (S. cerevisiae deletion strains, locus YKR001C, strain vps1, hits give low values): 0.934; normalized growth (S. cerevisiae deletion strains, locus YLR039C, strain RIC1, hits give low values): 0.973; normalized growth (S. cerevisiae deletion strains, locus YLR058C, strain SHM2, hits give low values): 0.964; normalized growth (S. cerevisiae deletion strains, locus YLR102C, strain apc9, hits give low values): 0.93; normalized growth (S. cerevisiae deletion strains, locus YLR262C, strain YPT6, hits give low values): 0.933; normalized growth (S. cerevisiae deletion strains, locus YLR268W, strain sec22, hits give low values): 0.957; normalized growth (S. cerevisiae deletion strains, locus YLR330W, strain CHS5, hits give low values): 0.927; normalized growth (S. cerevisiae deletion strains, locus YLR342W, strain FKS1 (second series), hits give low values): 0.952; normalized growth (S. cerevisiae deletion strains, locus YLR371W, strain rom2, hits give low values): 0.951; normalized growth (S. cerevisiae deletion strains, locus YLR418C, strain cdc73, hits give low values): 0.901; normalized growth (S. cerevisiae deletion strains, locus YML016C, strain PPZ1, hits give low values): 0.958; normalized growth (S. cerevisiae deletion strains, locus YML032C, strain rad52, hits give low values): 0.968; normalized growth (S. cerevisiae deletion strains, locus YML124C, strain tub3, hits give low values): 0.935; normalized growth (S. cerevisiae deletion strains, locus YMR078C, strain ctf18, hits give low values): 0.903 (active); normalized growth (S. cerevisiae deletion strains, locus YMR223W, strain ubp8, hits give low values): 0.945; normalized growth (S. cerevisiae deletion strains, locus YMR263W, strain SAP30, hits give low values): 1.01; normalized growth (S. cerevisiae deletion strains, locus YMR307W, strain GAS1, hits give low values): 0.945; normalized growth (S. cerevisiae deletion strains, locus YNL067W, strain RPL9B, hits give low values): 0.998; normalized growth (S. cerevisiae deletion strains, locus YNL128W, strain TEP1, hits give low values): 0.974; normalized growth (S. cerevisiae deletion strains, locus YNL153C, strain GIM3, hits give low values): 1.03 and 0.971; normalized growth (S. cerevisiae deletion strains, locus YNL175C, strain NOP13, hits give low values): 0.95; normalized growth (S. cerevisiae deletion strains, locus YNL197C, strain WHI3, hits give low values): 0.949; normalized growth (S. cerevisiae deletion strains, locus YNL224C, strain SQS1, hits give low values): 0.945; normalized growth (S. cerevisiae deletion strains, locus YNL233W, strain BNI4, hits give low values): 1; normalized growth (S. cerevisiae deletion strains, locus YNL250W, strain rad50, hits give low values): 0.851 (active); normalized growth (S. cerevisiae deletion strains, locus YNL271C, strain bni1, hits give low values): 0.874 (active); normalized growth (S. cerevisiae deletion strains, locus YNL298W, strain CLA4, hits give low values): 0.753 (active); normalized growth (S. cerevisiae deletion strains, locus YNL307C, strain MCK1, hits give low values): 0.939; normalized growth (S. cerevisiae deletion strains, locus YNL322C, strain KRE1, hits give low values): 0.968; normalized growth (S. cerevisiae deletion strains, locus YNR052C, strain pop2, hits give low values): 0.949; normalized growth (S. cerevisiae deletion strains, locus YOL006C, strain TOP1, hits give low values): 1.07; normalized growth (S. cerevisiae deletion strains, locus YOL012C, strain htz1): 0.889; normalized growth (S. cerevisiae deletion strains, locus YOL147C, strain pex11, hits give low values): 0.931 (active); normalized growth (S. cerevisiae deletion strains, locus YOR061W, strain CKA2, hits give low values): 0.972; normalized growth (S. cerevisiae deletion strains, locus YOR069W, strain VPS5, hits give low values): 0.958; normalized growth (S. cerevisiae deletion strains, locus YOR083W, strain WHI5 (second series), hits give low values): 0.978; normalized growth (S. cerevisiae deletion strains, locus YOR136W, strain idh2, hits give low values): 0.993; normalized growth (S. cerevisiae deletion strains, locus YOR144C, strain elg1, hits give low values): 0.939; normalized growth (S. cerevisiae deletion strains, locus YOR184W, strain ser1, hits give low values): 0.948; normalized growth (S. cerevisiae deletion strains, locus YOR316C, strain cot1, hits give low values): 0.945; normalized growth (S. cerevisiae deletion strains, locus YPL055C, strain LGE1, hits give low values): 1.01 and 1.02; normalized growth (S. cerevisiae deletion strains, locus YPR119W, strain clb2, hits give low values): 0.924 (active); normalized growth (S. cerevisiae deletion strains, locus YPR141C, strain kar3, hits give low values): 0.872 (active); normalized growth (S. cerevisiae deletion strains, locus YPR163C, strain tif3, hits give low values): 0.925; normalized growth (S. cerevisiae deletion strains, locus YPR167C, strain met16, hits give low values): 0.943; normalized growth (S. cerevisiae deletion strains, strain wtn01, hits give low values): 0.967; normalized growth (S. cerevisiae strains, strain wild type, hits give low values): 0.963
